# Experimental data: PubChem BioAssay (NCATS)
# Records with an inconclusive call do not appear. Calls of active or inactive are those of the source. The call rests on the fitted dose curve.
# Biological target: Retinoic acid receptor RXR-alpha (Homo sapiens) (UniProt P19793)
# Test: qHTS assay for small molecule agonists of retinoid X receptor alpha signaling (AID 588544)
# Settings: HEK293T RXRa-UAS-bla, beta-lactamase reporter, 18 h; series mostly up to 76.7 µM
# From the text: NIH Chemical Genomics Center [NCGC] U.S. Environmental Protection Agency [EPA] National Institutes of Environmental Health Sciences [NIEHS] National Toxicology Program [NTP] NCGC Assay Overview The Retinoid X receptor (RXR), a nuclear hormone receptor is expressed in liver, spleen, placenta, epidermis, central nervous system. These receptors are able to form homo and heterodimers with other nuclear receptors and due to this heterodimerizing ability, RXR functions as master regulators producing diverse physiological effects. Three subtypes of RXR exist; alpha, beta and gamma. Retinoid X receptor alpha (RXR-alpha) has potential roles in metabolic signaling pathways, skin alopecia, dermal cysts, cardiac development, insulin sensitization etc. Therefore screening environmental chemicals on RXR-alpha signaling can be used for the studies focused on such therapeutic applications.
# NCGC Assay Protocol Summary Using a beta-lactamase reporter-gene under control of Retinoid X receptor--alpha (RXR-alpha) response element, a cell-based assay [GeneBLAzer (RXR-alpha -UAS-bla assay developed by Invitrogen] was used to measure RXR-alpha ligands signaling. GeneBLAzer RXR-alpha -UAS-bla HEK293T cells were used with assay medium containing 2% charcoal-stripped FBS. The assay was performed in clear bottom black Greiner 1536-well plates. 9-cis-retinoic acid was used in the screen as the positive control. Library compounds were measured for their ability to stimulate the reporter gene activity. Compounds were screened in a titration series in 1536-well format. The fluorescence intensity (405 nm excitation, 460/530 nm emission) was measured using an EnVision plate reader. Data was normalized relative to 9-cis-retinoic acid control (500 nM, 100%), and DMSO only wells (basal, 0%). Concentration-response titration points for each compound were fitted to the Hill equation yielding concentrations of half-maximal stimulation (EC50) and maximal response (efficacy) values. qHTS protocol for RXR-alpha beta-lactamase assay in agonist mode [Step] [Parameter] [Value] [Description] 1. Reagent; 6 uL; 2500 cells/well 2. Incubation; 37 C for 4 hrs 3. Compounds; 23 nL; 0.59 nM to 92 uM 4. Controls (9-cis-retinoic acid); 23 nL, - One column with dose response, start 38 uM, 1:3 dilutions in duplicates - Final concentrations of 500 nM and 50 nM in two columns 5. Incubation; 37 C for 18 hrs 6. Detection reagent; 1 uL of CCF4-dye 7. Incubation; RT for 2 hrs 8. Detection; Fluorescence; Envision plate reader
# Chain of Retinoic acid receptor RXR-alpha (Homo sapiens) (P19793 whole entry, looked up): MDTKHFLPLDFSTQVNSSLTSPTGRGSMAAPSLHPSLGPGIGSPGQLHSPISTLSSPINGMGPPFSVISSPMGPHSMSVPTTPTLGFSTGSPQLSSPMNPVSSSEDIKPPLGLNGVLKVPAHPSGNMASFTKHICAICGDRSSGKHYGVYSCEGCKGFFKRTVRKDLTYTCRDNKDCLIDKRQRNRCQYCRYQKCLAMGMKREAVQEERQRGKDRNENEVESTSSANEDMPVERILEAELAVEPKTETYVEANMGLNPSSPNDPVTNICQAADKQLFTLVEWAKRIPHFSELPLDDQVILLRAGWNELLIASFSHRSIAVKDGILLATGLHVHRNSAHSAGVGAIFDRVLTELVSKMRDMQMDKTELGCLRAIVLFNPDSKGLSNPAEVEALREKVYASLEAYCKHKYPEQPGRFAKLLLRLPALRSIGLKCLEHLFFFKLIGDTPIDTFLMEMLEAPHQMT
row,SMILES,outcome
1,COc1ccc(C(Cl)=C(c2ccc(OC)cc2)c2ccc(OC)cc2)cc1,inactive
2,CCCCCCCC/C=C\CCCCCCCCN,inactive
3,CC1(C)OC[C@@H]2O[C@@]3(C(=O)O)OC(C)(C)O[C@H]3[C@@H]2O1,inactive
4,CCCCCCCCCCCCCC(=O)OC(C)C,inactive
5,CCOc1ccccc1C(N)=O,inactive
6,C/C=C/c1ccc(O)c(OC)c1,inactive
7,CCCCCCCCOc1ccc(C(=O)c2ccccc2)c(O)c1,inactive
8,CCCCOC(=O)CC(CC(=O)OCCCC)(OC(C)=O)C(=O)OCCCC,inactive
9,CCCCCCCCCCCCCCCCO,inactive
10,CCCCC(CC)COC(=O)c1ccc(N(C)C)cc1 (stereo not given),inactive
11,CCCN(CCC)S(=O)(=O)c1ccc(C(=O)O)cc1,inactive
12,CCOc1ccc(NC(C)=O)cc1,inactive
13,C#C[C@]1(O)CC[C@H]2[C@@H]3CCC4=Cc5oncc5C[C@]4(C)[C@H]3CC[C@@]21C,inactive
14,NC(=O)c1ccccc1O,inactive
15,NCCNc1cccc2ccccc12,inactive
16,CCCCCCCCCCCCCCCC(=O)O,inactive
17,Oc1ccc(Cl)cc1Cc1cc(Cl)ccc1O,inactive
18,O=C(O)c1ccc(S(=O)(=O)N(Cl)Cl)cc1,inactive
19,CN(C)C(=O)Nc1ccc(Cl)c(Cl)c1,inactive
20,OC[C@H]1O[C@@H]2O[C@H]3[C@H](O)[C@@H](O)[C@@H](O[C@H]4[C@H](O)[C@@H](O)[C@@H](O[C@H]5[C@H](O)[C@@H](O)[C@@H](O[C@H]6[C@H](O)[C@@H](O)[C@@H](O[C@H]7[C@H](O)[C@@H](O)[C@@H](O[C@H]8[C@H](O)[C@@H](O)[C@@H](O[C@H]1[C@H](O)[C@H]2O)O[C@@H]8CO)O[C@@H]7CO)O[C@@H]6CO)O[C@@H]5CO)O[C@@H]4CO)O[C@@H]3CO,inactive
